Read-out in experiment [1]: Vascular cell adhesion molecule 1 (VCAM1), VCAM1 (gene 7412)
As to the kind of experiment: BSK_4H_VCAM1: BioMAP Diversity Plus: 4H Assay for Vascular cell adhesion molecule 1 (VCAM1) Biomarker Activity (AID 2283033).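 For outcome: cell-surface VCAM-1 protein measured by ELISA.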 The following applies: primary human endothelial cells (HUVEC); actives raise or lower the signal. In a few lines:
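Endpoint derived from bidirectional fitting against DMSO controls of VCAM-1 ELISA signal in umbilical vein endothelial cells sampled at 24 h following treatment.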

Read-out in experiment [2]: Monokine induced gamma interferon (MIG), CXCL9 (gene 4283)
Kind of experiment: BSK_BE3C_MIG: BioMAP Diversity Plus: BE3C Assay for Monokine induced gamma interferon (MIG) Biomarker Activity (AID 2283035). The conditions noted are these: primary human bronchial epithelial cells; actives raise or lower the signal. In a few lines: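 ELISA read-out of MIG in human lung bronchial epithelial primary cultures, 24 h post-dosing. Bidirectional curve fit vs DMSO baseline.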

Read-out in experiment [3]: urokinase plasminogen activator (uPA), PLAU (gene 5328)
Kind of experiment: BSK_BE3C_uPA: BioMAP Diversity Plus: BE3C Assay for urokinase plasminogen activator (uPA) Biomarker Activity (AID 2283038).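 Note: uPA protein level quantified by ELISA in cell cultures; uPA read one day after compound addition.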 The following applies: primary human bronchial epithelial cells; actives raise or lower the signal. In a few lines:
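Primary human bronchial epithelial cells, uPA measured by ELISA 24 h after dosing. Bidirectional change relative to DMSO; cytotoxicity checked in parallel cultures by sulforhodamine B total-protein staining.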

Read-out in experiment [4]: Urokinase-type plasminogen activator receptor (uPAR), PLAUR (gene 5329)
As to the kind of experiment: BSK_BE3C_uPAR: BioMAP Diversity Plus: BE3C Assay for Urokinase-type plasminogen activator receptor (uPAR) Biomarker Activity (AID 2283039).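 For outcome: uPAR protein level measured by ELISA on the cells; cells exposed to compound for one day before measurement.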 The following applies: primary human bronchial epithelial cells; actives raise or lower the signal. In a few lines:
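A uPAR ELISA serves as the readout, taken 24 h after treating primary human bronchial epithelial cells. Responses in either direction are fitted against DMSO, which defines baseline activity.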

Read-out in experiment [5]: Interleukin-6 (IL6), IL6 (gene 3569)
As to the kind of experiment: BSK_CASM3C_IL6: BioMAP Diversity Plus: CASM3C Assay for Interleukin-6 (IL6) Biomarker Activity for (AID 2283040). The following applies: primary human coronary artery smooth muscle cells; actives raise or lower the signal.

Read-out in experiment [6]: Tissue plasminogen activator (tPA), PLAT (gene 5327)
Kind of experiment: BSK_BE3C_tPA: BioMAP Diversity Plus: BE3C Assay for Tissue plasminogen activator (tPA) Biomarker Activity (AID 2283041).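 For outcome: tPA level quantified by ELISA one day after compound addition.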 The following applies: primary human bronchial epithelial cells; actives raise or lower the signal. In a few lines: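 Bidirectional curve fitting relative to DMSO defined activity, with tPA detected by ELISA in chemically treated human bronchial epithelial primary cells at 24 hours.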

Read-out in experiment [7]: Interleukin-8 (IL8), CXCL8 (gene 3576)
As to the kind of experiment: BSK_CASM3C_IL8: BioMAP Diversity Plus: CASM3C Assay for Interleukin-8 (IL8) Biomarker Activity (AID 2283042).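 Note: IL-8 protein level quantified by ELISA.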 The following applies: primary human coronary artery smooth muscle cells; actives raise or lower the signal.

Read-out in experiment [8]: Human Leukocyte Antigen - DR isotype (HLADR), HLA-DRA (gene 3122)
Kind of experiment: BSK_CASM3C_HLADR: BioMAP Diversity Plus: CASM3C Assay for Human Leukocyte Antigen - DR isotype (HLADR) Biomarker Activity (AID 2283043).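 Note: cell-surface HLA-DR protein level quantified by ELISA.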 The conditions noted are these: primary human coronary artery smooth muscle cells; actives raise or lower the signal.

Read-out in experiment [9]: Macrophage colony-stimulating factor (MCSF), CSF1 (gene 1435)
Kind of experiment: BSK_CASM3C_MCSF: BioMAP Diversity Plus: CASM3C Assay for Macrophage colony-stimulating factor (MCSF) Biomarker Activity (AID 2283044).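 Note: M-CSF protein amount quantified by ELISA after 24 h exposure.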 The following applies: primary human coronary artery smooth muscle cells; actives raise or lower the signal.

Read-out in experiment [10]: Low-density lipoprotein receptor (LDLR), LDLR (gene 3949)
As to the kind of experiment: BSK_CASM3C_LDLR: BioMAP Diversity Plus: CASM3C Assay for Low-density lipoprotein receptor (LDLR) Biomarker Activity (AID 2283045).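 Note: LDLR protein level on the cell surface quantified by ELISA.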 The following applies: primary human coronary artery smooth muscle cells; actives raise or lower the signal.

Read-out in experiment [11]: Monocyte Chemoattractant Protein-1 (MCP1), CCL2 (gene 6347)
As to the kind of experiment: BSK_CASM3C_MCP1: BioMAP Diversity Plus: CASM3C Assay for Monocyte Chemoattractant Protein-1 (MCP1) Biomarker Activity (AID 2283046).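 Note: MCP-1 level quantified by ELISA 24 h after dosing.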 The following applies: primary human coronary artery smooth muscle cells; actives raise or lower the signal.

Read-out in experiment [12]: Monokine induced gamma interferon (MIG), CXCL9 (gene 4283)
As to the kind of experiment: BSK_CASM3C_MIG: BioMAP Diversity Plus: CASM3C Assay for Monokine induced gamma interferon (MIG) Biomarker Activity (AID 2283048).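 Note: MIG protein level measured by ELISA.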 The conditions noted are these: primary human coronary artery smooth muscle cells; actives raise or lower the signal.

Read-out in experiment [13]: serum amyloid A (SAA), SAA1 (gene 6288)
Kind of experiment: BSK_CASM3C_SAA: BioMAP Diversity Plus: CASM3C Assay for serum amyloid A (SAA) Biomarker Activity (AID 2283049).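 Note: SAA protein level quantified by ELISA.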 The following applies: primary human coronary artery smooth muscle cells; actives raise or lower the signal.

Experiment [14] can be described thus: BSK_CASM3C_SRB: Viability Assessment in the BioMAP Diversity Plus: CASM3C Assay (AID 2283050).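 Note: cells exposed to compound for 24 h.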 The following applies: primary human coronary artery smooth muscle cells.
Read-out in experiment [15]: Thrombomodulin, THBD (gene 7056)
Kind of experiment: BSK_CASM3C_Thrombomodulin: BioMAP Diversity Plus: CASM3C Assay for Thrombomodulin Biomarker Activity (AID 2283051).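 Note: thrombomodulin protein level measured by ELISA 24 h after dosing.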 The conditions noted are these: primary human coronary artery smooth muscle cells; actives raise or lower the signal.

Read-out in experiment [16]: Transforming growth factor beta 1 (TGFb1), TGFB1 (gene 7040)
Kind of experiment: BSK_BE3C_TGFb1: BioMAP Diversity Plus: BE3C Assay for Transforming growth factor beta 1 (TGFb1) Biomarker Activity (AID 2283036;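 for outcome: TGF-b1 protein level measured by ELISA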). The following applies: primary human bronchial epithelial cells; actives raise or lower the signal. In a few lines: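 In this human primary bronchial epithelial system, an ELISA quantified TGF-b1 one day after dosing. Endpoint changes in either direction were fitted relative to DMSO.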

Read-out in experiment [17]: Plasminogen activator inhibitor-1 (PAI1), SERPINE1 (gene 5054)
Kind of experiment: BSK_BE3C_PAI1: BioMAP Diversity Plus: BE3C Assay for Plasminogen activator inhibitor-1 (PAI1) Biomarker Activity (AID 2283037). The conditions noted are these: primary human bronchial epithelial cells; actives raise or lower the signal. In a few lines:
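PAI-1 biomarker levels in treated human bronchial epithelial cells are determined by ELISA at 24 h. Both increases and decreases relative to DMSO are fitted.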

A short description of experiment [18]: BSK_CASM3C_Proliferation: Cell Proliferation Assessment in the BioMAP Diversity Plus: CASM3C Assay (AID 2283047).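 Note: sulforhodamine B total protein stain as relative cell number at 560 nm; sub-confluent cells exposed 48 h before staining; fitted both ways against DMSO so gain or loss of cell number.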 The conditions noted are these: primary human coronary artery smooth muscle cells.
Read-out in experiment [19]: Interferon-gamma inducible Protein 10 (IP10), CXCL10 (gene 3627)
Kind of experiment: BSK_BE3C_IP10: BioMAP Diversity Plus: BE3C Assay for Interferon-gamma inducible Protein 10 (IP10) Biomarker Activity (AID 2283034). The conditions noted are these: primary human bronchial epithelial cells; actives raise or lower the signal. In a few lines:
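Using primary human bronchial epithelial cultures, the assay captures IP-10 by ELISA one day (24 h) after exposure. Parallel SRB staining of total protein flags overt cytotoxicity. Fits run bidirectionally relative to DMSO.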

Consider seven compounds from PubChem BioAssay (EPA / NIEHS).

The source made the active and inactive calls. Rule for the calls: active = hit-call score of the fitted dose curve at least 0.9, where 1 is the maximum; inactive = score below 0.9.

Broadly, the AC50 is the concentration at which the activity in the assay is half-maximal. For the compound `Oc1ccc2ccc3cccc4ccc1c2c34`, the AC50 in [1] is 34 µM (active); in [2], 31.2 µM (active); in experiment [4] it was 33 µM (active); in experiment [6], 36.1 µM (active); in experiment [8], 13.7 µM (active); in [10] it was 10.5 µM (active). The AC50 is 30.4 µM (active) in [13], 30.1 µM (active) in experiment [14] and 16.3 µM (active) in experiment [15]. Moreover, the outcome in [3], in experiment [5], in experiment [7], in experiment [9], in [11] and in [12] was inactive.

In the case of `CNC(=O)Oc1cccc2c1OC(C)(C)C2`, the result in [1], in [16], in [17], in experiment [3], in [4] and in [5] was inactive. Further, the outcome in experiment [6], in experiment [7], in experiment [8], in experiment [9], in experiment [10] and in experiment [11] was inactive. Further, the result in [18], in experiment [12], in [13], in experiment [14] and in [15] was inactive.

As for `CN(C)c1ccc(C(=O)c2ccc(N(C)C)cc2)cc1`, the outcome in [1], in [2], in [16], in experiment [3], in experiment [4] and in experiment [5] was inactive. For the same compound, the outcome in experiment [6], in experiment [7], in experiment [8], in experiment [9], in experiment [10] and in experiment [11] was inactive. The outcome in experiment [12], in [13], in experiment [14] and in [15] was inactive. Further, the AC50 in [18] was 2 µM (active).

For the compound `CC(O)CCO` (stereo unspecified), the outcome in [1], in [19], in experiment [17], in experiment [3], in experiment [4] and in experiment [5] was inactive. Also, the outcome in experiment [6], in [7], in experiment [8], in experiment [9], in experiment [10] and in experiment [11] was inactive. In addition, the result in [18], in experiment [12], in experiment [13], in [14] and in experiment [15] was inactive.

For `Nc1ccc(Cc2ccc(N)cc2)cc1`, the outcome in experiment [1], in experiment [16], in experiment [3], in experiment [4], in experiment [5] and in [6] was inactive. The outcome in experiment [7], in experiment [8], in [9], in [10], in experiment [11] and in experiment [18] was inactive. The outcome in experiment [12], in experiment [13], in experiment [14] and in experiment [15] was inactive.

Consider `OCCOCCO`, for which the result in experiment [1], in experiment [2], in experiment [3], in experiment [4], in experiment [5] and in experiment [6] was inactive. The result in experiment [7], in [8], in [9], in [10], in experiment [11] and in [18] was inactive. The result in experiment [12], in experiment [13], in [14] and in [15] was inactive.

`ClC1=C(Cl)C2(Cl)C3C(Cl)C=CC3C1(Cl)C2(Cl)Cl` (stereo unspecified): the AC50 in experiment [1] is 32.4 µM (active); in experiment [2], 31.3 µM (active); in experiment [16], 20 µM (active); in experiment [17], 35 µM (active); in [5] it was 27.2 µM (active); in experiment [6] it was 20 µM (active). The AC50 in [7] was 34.6 µM (active); in [8], 29.3 µM (active); in [9], 30 µM (active); in experiment [10], 31.8 µM (active); in experiment [11], 33.6 µM (active); in [18], 32 µM (active). For the same compound, the values for the AC50 in experiment [12], in experiment [13] and in [14] were 31.2 µM (active), 30.2 µM (active) and 32 µM (active), respectively. In addition, the outcome in [3], in experiment [4] and in experiment [15] was inactive.
